The structures appear in SMILES notation. Records with an inconclusive call do not appear. A call without a number means that no potency is given here. Activity calls are given as the source filed them. Calls follow the shape of the dose curve; as a rule, active = well fitted inhibition curve with a large enough effect; inconclusive = small, poorly fitted or top-dose-only effect; inactive = flat fitted curve, though single readings scatter.

In this experiment the target is Calcium and integrin-binding protein 1 (Homo sapiens) (UniProt Q99828). Put plainly: Primary qHTS for Identification of Calcium Integrin Binding Protein 1 (CIB1) Competitor (AID 1508620).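 Also: GST tagged CIB1 binding a fluorescein labelled alphaIIb integrin peptide tracer; top concentration of the series differs between compounds.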 The note with it: CIB1-GST / FITC-alphaIIb peptide fluorescence polarization; series mostly up to 114 µM. An outline of the steps: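 CIB1-GST (1 uM final) and compound incubated 15 min at room temperature before adding FITC-alphaIIb peptide tracer (100 nM final). Competition for binding read by fluorescence polarization (ex 480, em 540) after another 15 min at room temperature.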
Sequence of Calcium and integrin-binding protein 1 (Homo sapiens) (Q99828 whole entry, looked up): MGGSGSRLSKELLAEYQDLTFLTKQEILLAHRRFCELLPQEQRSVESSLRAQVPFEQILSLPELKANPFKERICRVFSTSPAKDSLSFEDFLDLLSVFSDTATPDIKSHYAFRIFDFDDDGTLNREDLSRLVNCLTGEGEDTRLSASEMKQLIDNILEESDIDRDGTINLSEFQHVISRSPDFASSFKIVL
In the case of `O=C(COC(=O)CNC(=O)c1ccccc1Cl)Nc1cc(C(F)(F)F)ccc1Cl`, the Potency entry was “inactive”. To `N#Cc1cccc(OC2=NS(=O)(=O)c3ccccc32)c1` belongs “inactive”; to `COC(=O)c1ccccc1S(=O)(=O)Nc1ccc(OC)cc1`, “inactive”. To `COc1ccc(NS(=O)(=O)c2ccc3c(c2)CCC(=O)N3)cc1` belongs “inactive”; to `O=S(=O)(Nc1ccccc1)c1ccc(NCc2cccc(Cl)c2O)cc1`, “inactive”.

For `O=C1CCCC2=C1C(c1ccccc1)N=C(Nc1nc3ccccc3o1)N2` (configuration not stated), the Potency entry was “inactive”. To `Cc1cc(N[S+](=O)([O-])c2ccc(NC(=O)Cc3cccc(Cl)c3Cl)cc2)no1` belongs “inactive”; to `CC(C)(C)c1ccc(C(=O)NCC(=O)OC(C(=O)Nc2cc(C(F)(F)F)ccc2Cl)c2ccccc2)cc1` (configuration not stated), “inactive”; to `O=C(Nc1cccc(-c2nn3c(=O)cc(N4CCNCC4)nc3s2)c1)c1ccon1`, “inactive”. The entry for `COc1ccnc(NC(=S)N2CCN(c3ncc(C(F)(F)F)cc3Cl)CC2)c1` is “inactive”. To `CN(CC(=O)Nc1ccc(N2CCOCC2)cc1)Cc1ccccc1O` belongs “inactive”; to `COc1ccc(C(=O)NCC(=O)OC(C(=O)Nc2cc(C(F)(F)F)ccc2Cl)c2ccccc2)cc1OC` (configuration not stated), “inactive”.

Consider `Cc1ccc(NS(=O)(=O)c2cc3c(cc2-c2ccccc2)NC(=O)CO3)cc1C`, for which the Potency result was “inactive”. `Cc1ccc(NS(=O)(=O)c2cc3c(cc2NC(C)C)NC(=O)CC3)cc1C`: the Potency entry is “inactive”.

As for `Cc1ccc(OCCCn2c(CCNC(=O)C3CCCCC3)nc3ccccc32)cc1`, the Potency result was “inactive”. To `Cn1ccc2cc(-c3csc(N4CCC(C(N)=O)CC4)n3)ccc21` belongs “inactive”; to `N#Cc1nc(-c2cccc3ccccc23)oc1NC1CNC1`, “inactive”.
